The values that follow come from PubChem BioAssay (NCI).

Compounds without any hit were thinned out: in the full panel of roughly 83,000, 20% have a hit.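 Percent growth is the endpoint: 0 to 100 indicates growth inhibition (40 means 60% inhibition), 0 means no net growth, and negative values indicate cell death.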 Active and inactive are the calls of the source.

In this experiment the test system is SK-OV-3 ovarian. Put plainly: NCI-60 one-dose screen, 48 h (100 = growth as untreated, 0 = no growth, -100 = all killed). The settings on record: 10 µM unless noted. How it is done:
Growth inhibition of the SK-OV-3 human tumor cell line is measured as a screen for anti-cancer activity. Cells are grown in 96 well plates and exposed to the test compound for 48 hours. Compounds are tested at a single concentration, which is 10^-5 M for most compounds. The reported endpoint is percent growth (GI% or GIPRCNT), where numbers from 0 - 100% represent growth inhibition, and numbers from -100% - 0 represent cell death. For example, a value of 40 represents 60% growth inhibition. A value of 0 means no net growth occurred over the course of the experiment. A value of -40 indicates 40% of cells at the beginning of the experiment died by the end of the experiment. A value of -100 means all cells are dead at the end of the experiment.
NCI-60 Human Tumor Cell Lines Screen was performed using the standard one-dose NCI protocol, which is described in more detail at https://dtp.cancer.gov/discovery_development/nci-60/default.htm.
Compounds with GIPRCNT values below 10 were considered active. Activity score was based on GIPRCNT using the following formula: […]
Score is 0 for GIPRCNT values of 100 or above, 50 for GIPRCNT values of 0, and 100 for GIPRCNT values of -100.
Take `Cc1cc(C#Cc2ccccc2)ccc1-n1c(/C=C/c2ccc(F)cc2)nc2ccccc2c1=O`: the growth is 89.9% (inactive). Consider `NC(N)=N/N=C\c1cccc(OCc2ccccc2)c1`, for which the growth was 81.6% (inactive). To `COc1ccc(/C=C(/C(=O)N2CCN(c3ccccc3)CC2)c2cc(OC)c(OC)c(OC)c2)cc1O` belongs 30.4% (inactive); to `CCC1CCc2nc3sc(C(=O)Nc4cccc(F)c4)c(N)c3cc2C1` (stereo not given), 83.1% (inactive). To `CN(CCO)c1ccc(N2Cc3ccccc3OC3=C2C(=O)c2c(O)ccc(O)c2C3=O)cn1` belongs -3.73% (active); to `CSCCC1NC(=O)C(C(C)=Nc2ccccc2)=C1O` (stereo not given), 101% (inactive); to `CCCCc1n(Cc2ccc3ccccc3n2)cc[n+]1Cc1ccc2ccccc2n1`, 24.4% (inactive). For `CSC1=NC(=Nc2c(C)cccc2C)C2(CCC(C(C)(C)C)CC2)N1c1ccc(Cl)cc1` (stereo not given), the growth is 57.6% (inactive). Take `O=C1C=CC(=O)N1c1cccc(N2C(=O)C=CC2=O)c1`: the growth is 111% (inactive). To `O=[N+]([O-])c1cc(F)c2cccnc2c1O` belongs 97.4% (inactive). In the case of `Cc1cc(C)cc(CCCCCCCCCCCCCCCCCC(=O)O)c1` it was 105% (inactive); in that of `COC(=O)C(C)NC1=C(Cl)C(=O)C(NC(C)C(=O)OC)=C(Cl)C1=O` (stereo not given), 105% (inactive). In the case of `CCCCCCCCCC1=NC(C)(C)CN1C(C)(C)CO` it was 124% (inactive); in that of `C[C@@H](C[C@H](CC1CC1)c1ccccc1)c1ccc2ccccc2c1`, 117% (inactive). For `COc1cc2nccc(Oc3ccc(NC(=O)C4(C(=O)Nc5ccc(F)cc5)CC4)cc3)c2cc1OC(=O)c1ccc(N)cc1`, the growth is 69.6% (inactive).

As to `Cn1c(=O)c2c3c(oc2c2ccccc21)C(=O)c1ccccc1C3=O`, the growth is 93.6% (inactive). Turning to `CC(=O)c1cc(C(=O)c2ccc3c(c2)Sc2ccccc2N3)c2c(C)cccn12`, the growth was 25.1% (inactive). To `COc1ccc([C@@H]2[C@@H](Cl)C(=O)N2c2cc(OC)c(OC)c(OC)c2)cc1C` belongs 30.4% (inactive); to `COc1cc(C)c2c(=O)c3c(oc2c1)C(=O)c1c(O)c(OC)cc(O)c1C3=O`, 9.16% (active). As for `C#CCNC(=S)N/N=C(\C)c1ccccn1`, the growth is 30.8% (inactive). In the case of `CCCCNCC(O)c1cc2c(Cl)cc(Cl)cc2c2cc(C(F)(F)F)ccc12` (stereo not given) it was -22.8% (active). For the compound `Cc1cc(-c2nnc(/C=C/c3ccc4c(c3)OCO4)o2)n[nH]1`, the growth is 80.6% (inactive). To `O=C1Cc2c([nH]c3ccc([N+](=O)[O-])cc23)-c2ccccc2N1` belongs 28.2% (inactive); to `CN(C)CCOc1nc2c3ccncc3cc(-c3cccc(Cl)c3)c2c2cnccc12`, 46.8% (inactive). To `Nc1nc(N)c2cc(CNc3ccc(Cl)c(Cl)c3)ccc2n1` belongs 49.9% (inactive); to `Clc1ccc2c(c1)-n1cccc1C(c1ccc3ccccc3c1)=NC2`, 94.5% (inactive).

On to `CCOC(CN1CCN(CC(C)C(=O)c2ccccc2)CC1)c1ccccc1` (stereo not given), for which the growth was 105% (inactive).

Consider `CCOc1ccc([C@@H]2[C@@H](Oc3ccccc3)C(=O)N2c2cc(OC)c(OC)c(OC)c2)cc1`, for which the growth is 29.6% (inactive).

For `Cc1cc(C)c([O-])c(CN(C)CCN(C)Cc2cc(C)cc(C)c2[O-])c1.O=C([O-])c1cccc(C(=O)[O-])n1.[Ti+4]`, the growth was 34.3% (inactive). On to `C=CCn1c(SCC(=O)Nc2ccc(C(=O)/C=C/c3ccccc3)cc2)nnc1-c1ccc(OC)c(OC)c1`, for which the growth was 93.4% (inactive). Consider `COc1ccc(/C=C2\N=C(c3cccnc3)N(c3ccccc3)NC2=O)cc1`, for which the growth is 130% (inactive). As for `COc1ccc(/C=c2\c(=O)n(-c3ccccc3)c3nn4c(=O)c(=O)[nH]nc4n23)cc1`, the growth is 113% (inactive). With `O=C(CCCCCCc1nc2ccc(Br)cc2[nH]1)NO`, the growth was -41.8% (active). In the case of `C=C(C)c1ccc(/C=N/NC(N)=S)cc1` it was 125% (inactive); in that of `Nc1nonc1-c1nc2ccccc2n1Cc1ccc(F)cc1`, 54.4% (inactive).

Turning to `CC(C)(C)NC(=O)C(OC(=O)C1CCc2cc(F)ccc2O1)c1ccccc1Cl` (stereo not given), the growth is 102% (inactive). In the case of `Cc1nc2ccc(Nc3nc(NCCN4CCOCC4)nc(Nc4ccc(F)cc4)n3)cc2n1Cc1ccccc1` it was 79% (inactive); in that of `CCOC(=O)c1ccc(NCCC(=O)O)cc1`, 113% (inactive). Turning to `CCn1c(CN2CCN(Cc3ccccc3)CC2)nc2cc(NC(=O)c3cccs3)ccc21`, the growth is -95.1% (active). As to `COc1ccc(/C=c2\c(=O)n(-c3ccccc3)c3nn4c(n23)=NNC42CCCCC2)cc1`, the growth was 95.5% (inactive).
